Data from PubChem BioAssay (EPA / NIEHS).
Active and inactive are the calls of the source. How the source made its calls: active means hit-call score of the fitted dose curve at least 0.9, where 1 is the maximum; inactive means score below 0.9.

How the values were obtained:
Details in all cases: mRNA level, 48 h; actives raise or lower the signal
[1] = read-out: MicroRNA 122 (MIR122), gene 406906; assay: LTEA_HepaRG_MIR122: Life Technologies and Expression Analysis (LTEA) Assay for MicroRNA 122 (MIR122) using HepaRG (AID 2283516); further: the transcript read is the microRNA miR-122
Summary of the method: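 HepaRG, 48 h exposure, 8-pt half-log from 100 uM, 0.5% DMSO; TaqMan qRT-PCR; bidirectional fit vs DMSO.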

[2] = read-out: matrix metalloproteinase-10 (MMP10), MMP10 (gene 4319); assay: LTEA_HepaRG_MMP10: Life Technologies and Expression Analysis (LTEA) Assay for matrix metalloproteinase-10 (MMP10) using HepaRG (AID 2283517)
Summary of the method: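 Differentiated HepaRG cells in serum-free induction medium exposed 48 h in duplicate to 8-point half-log series up to 100 uM in 0.5% DMSO. mRNA quantified by qRT-PCR, normalised to ACTB, GAPDH, POLR2A; bidirectional fit versus DMSO.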

MYC, MYC (gene 4609) = assay: LTEA_HepaRG_MYC: Life Technologies and Expression Analysis (LTEA) Assay for MYC using HepaRG (AID 2283518)
Summary of the method: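 Differentiated HepaRG cells exposed 48 h in serum-free induction medium to 8 concentrations (top 100 uM, half-log steps; 0.5% DMSO), duplicate. MYC mRNA measured by Fluidigm qRT-PCR, normalized to ACTB, GAPDH, POLR2A; bidirectional fit versus DMSO.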

[3] = read-out: matrix metalloproteinase-3 (MMP3), MMP3 (gene 4314); assay: LTEA_HepaRG_MMP3: Life Technologies and Expression Analysis (LTEA) Assay for matrix metalloproteinase-3 (MMP3) using HepaRG (AID 2283519)
Summary of the method: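 HepaRG cells (~100,000/well) in serum-free induction medium were dosed in duplicate for 48 h with an 8-point half-log series from 100 uM, 0.5% DMSO. MMP3 mRNA was quantified by Fluidigm TaqMan qRT-PCR, normalized to three housekeeping genes.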

[4] = read-out: Paternally Expressed 10 (PEG10), PEG10 (gene 23089); assay: LTEA_HepaRG_PEG10: Life Technologies and Expression Analysis (LTEA) Assay for Paternally Expressed 10 (PEG10) using HepaRG (AID 2283520);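 on AC50: PEG10 transcript by qRT-PCR normalised to ACTB GAPDH and POLR2A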
Summary of the method: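 Chemicals tested on HepaRG cells for 48 h, highest concentration 100 uM. PEG10 expression assessed by qRT-PCR relative to DMSO control.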

[5] = read-out: Protein phosphatase 2A (PPP2R4), PTPA (gene 5524); assay: LTEA_HepaRG_PPP2R4: Life Technologies and Expression Analysis (LTEA) Assay for Protein phosphatase 2A (PPP2R4) using HepaRG (AID 2283522)
Summary of the method: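 Gene-expression endpoint in HepaRG hepatic cells: 48 h treatment across eight half-log concentrations up to 100 uM in 0.5% DMSO. PPP2R4 mRNA by qRT-PCR, normalized to three endogenous control genes.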

[6] = read-out: solute carrier (SLC22A1), SLC22A1 (gene 6580); assay: LTEA_HepaRG_SLC22A1: Life Technologies and Expression Analysis (LTEA) Assay for solute carrier (SLC22A1) using HepaRG (AID 2283524)
Summary of the method: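 Differentiated human HepaRG cells in serum-free induction medium, exposed 48 h in duplicate to 8-point half-log series from 100 µM top in 0.5% DMSO. SLC22A1 mRNA by TaqMan qRT-PCR normalized to ACTB, GAPDH, POLR2A; bidirectional fit versus DMSO.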

[7] = read-out: Pyruvate Dehydrogenase Kinase 4 (PDK4), PDK4 (gene 5166); assay: LTEA_HepaRG_PDK4: Life Technologies and Expression Analysis (LTEA) Assay for Pyruvate Dehydrogenase Kinase 4 (PDK4) using HepaRG (AID 2283525)
Summary of the method: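 HepaRG cells plated 48 h, then switched to serum-free induction medium and exposed in duplicate for 48 h to 8 half-log concentrations from 100 uM in 0.5% DMSO. PDK4 mRNA measured by qRT-PCR, normalized to ACTB, GAPDH and POLR2A; bidirectional fit versus DMSO.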

[8] = read-out: NAD(P)H dehydrogenase [quinone] 1 (NQO1), NQO1 (gene 1728); assay: LTEA_HepaRG_NQO1: Life Technologies and Expression Analysis (LTEA) Assay for NAD(P)H dehydrogenase [quinone] 1 (NQO1) using HepaRG (AID 2283526)
Summary of the method: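 Human HepaRG hepatic cells received chemicals for 48 h in serum-free induction medium with 0.5% DMSO, up to 100 uM. Expression was assessed by TaqMan qRT-PCR against housekeeping controls and fitted bidirectionally against DMSO.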

[9] = read-out: Nuclear factor erythroid 2-related factor 2 (Homo sapiens) (UniProt Q16236); assay: LTEA_HepaRG_NFE2L2: Life Technologies and Expression Analysis (LTEA) Assay for Nuclear factor erythroid 2-related factor 2 (NFE2L2) Transcription Factor using HepaRG (AID 2283527)
Summary of the method: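 Differentiated human HepaRG cells, serum-free induction medium, exposed 48 h in duplicate to eight half-log concentrations up to 100 uM in 0.5% DMSO. NFE2L2 mRNA by Fluidigm TaqMan qRT-PCR, normalised to ACTB, GAPDH, POLR2A; bidirectional change versus DMSO.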

[10] = read-out: Signal transducer and activator of transcription 3 (Homo sapiens) (UniProt P40763); assay: LTEA_HepaRG_STAT3: Life Technologies and Expression Analysis (LTEA) Assay for Signal transducer and activator of transcription (STAT3) using HepaRG (AID 2283529)
Summary of the method: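 Differentiated HepaRG cells, serum-free induction medium, dosed 48 h in duplicate, 8 half-log concentrations from 100 uM in 0.5% DMSO. STAT3 mRNA by qRT-PCR, normalised to ACTB, GAPDH, POLR2A; bidirectional fit versus DMSO.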

[11] = read-out: solute carrier (SLCO1B1), SLCO1B1 (gene 10599); assay: LTEA_HepaRG_SLCO1B1: Life Technologies and Expression Analysis (LTEA) Assay for solute carrier (SLCO1B1) using HepaRG (AID 2283530)
Summary of the method: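 Differentiated human HepaRG cells were exposed for 48 h in serum-free induction medium to eight half-log concentrations, top 100 uM, in 0.5% DMSO. SLCO1B1 mRNA was measured by qRT-PCR, normalized to ACTB, GAPDH and POLR2A, and fitted bidirectionally against DMSO.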

[12] = read-out: sulfotransferase 2A1 (SULT2A1), SULT2A1 (gene 6822); assay: LTEA_HepaRG_SULT2A1: Life Technologies and Expression Analysis (LTEA) Assay for sulfotransferase 2A1 (SULT2A1) using HepaRG (AID 2283531)
Summary of the method: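 HepaRG human liver cells, 48 h exposure in serum-free induction medium to 8 half-log concentrations topping at 100 µM (0.5% DMSO), duplicate wells. SULT2A1 mRNA measured by TaqMan qRT-PCR, normalized to ACTB/GAPDH/POLR2A; bidirectional fit against DMSO.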

[13] = read-out: Transforming Growth Factor (TGFA), TGFA (gene 7039); assay: LTEA_HepaRG_TGFA: Life Technologies and Expression Analysis (LTEA) Assay for Transforming Growth Factor (TGFA) using HepaRG (AID 2283532)
Summary of the method: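 Differentiated HepaRG cells exposed 48 hours in serum-free induction medium, 0.5% DMSO vehicle, 8-point half-log series from 100 uM, in duplicate. TGFA mRNA by TaqMan qRT-PCR, normalised to ACTB, GAPDH, POLR2A; bidirectional fit versus DMSO.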

[14] = read-out: Transforming Growth Factor (TGFB1), TGFB1 (gene 7040); assay: LTEA_HepaRG_TGFB1: Life Technologies and Expression Analysis (LTEA) Assay for Transforming Growth Factor (TGFB1) Transporter using HepaRG (AID 2283533)
Summary of the method: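 Differentiated HepaRG cells exposed 48 hr in serum-free induction medium to eight half-log concentrations up to 100 uM (0.5% DMSO), duplicate; TGFB1 mRNA by TaqMan qRT-PCR normalised to ACTB, GAPDH, POLR2A; bidirectional fit against DMSO.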

TIMP1, TIMP1 (gene 7076) = assay: LTEA_HepaRG_TIMP1: Life Technologies and Expression Analysis (LTEA) Assay for TIMP1 using HepaRG (AID 2283534);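 further: TaqMan qRT-PCR signal normalized to ACTB GAPDH and POLR2A housekeeping genes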
Summary of the method: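 Differentiated HepaRG cells exposed 48 h in serum-free induction medium, duplicates, eight half-log concentrations from 100 uM in 0.5% DMSO. TIMP1 mRNA by qRT-PCR normalized to ACTB, GAPDH, POLR2A; bidirectional fitting against DMSO.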

[15] = read-out: Tumor necrosis factor receptor 1 (TNFRSF1A), TNFRSF1A (gene 7132); assay: LTEA_HepaRG_TNFRSF1A: Life Technologies and Expression Analysis (LTEA) Assay for Tumor necrosis factor receptor 1 (TNFRSF1A) using HepaRG (AID 2283535)
Summary of the method: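 Differentiated HepaRG cells in serum-free induction medium, exposed 48 h in duplicate to 8 half-log concentrations up to 100 uM in 0.5% DMSO. TNFRSF1A mRNA by Fluidigm TaqMan qRT-PCR, normalized to ACTB, GAPDH, POLR2A; bidirectional fit.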

[16] = read-out: succinate dehydrogenase complex iron sulfur subunit B (SDHB), SDHB (gene 6390); assay: LTEA_HepaRG_SDHB: Life Technologies and Expression Analysis (LTEA) Assay for succinate dehydrogenase complex iron sulfur subunit B (SDHB) using HepaRG (AID 2283528)
Summary of the method: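 HepaRG cells (~100,000/well, plated 48 h) exposed in duplicate for 48 h in serum-free induction medium to 8-point half-log series from 100 uM in 0.5% DMSO; mRNA by qRT-PCR normalised to ACTB, GAPDH, POLR2A; bidirectional fit versus DMSO.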

Measured: AC50

Chain of Signal transducer and activator of transcription 3 (Homo sapiens) (P40763 whole entry, looked up): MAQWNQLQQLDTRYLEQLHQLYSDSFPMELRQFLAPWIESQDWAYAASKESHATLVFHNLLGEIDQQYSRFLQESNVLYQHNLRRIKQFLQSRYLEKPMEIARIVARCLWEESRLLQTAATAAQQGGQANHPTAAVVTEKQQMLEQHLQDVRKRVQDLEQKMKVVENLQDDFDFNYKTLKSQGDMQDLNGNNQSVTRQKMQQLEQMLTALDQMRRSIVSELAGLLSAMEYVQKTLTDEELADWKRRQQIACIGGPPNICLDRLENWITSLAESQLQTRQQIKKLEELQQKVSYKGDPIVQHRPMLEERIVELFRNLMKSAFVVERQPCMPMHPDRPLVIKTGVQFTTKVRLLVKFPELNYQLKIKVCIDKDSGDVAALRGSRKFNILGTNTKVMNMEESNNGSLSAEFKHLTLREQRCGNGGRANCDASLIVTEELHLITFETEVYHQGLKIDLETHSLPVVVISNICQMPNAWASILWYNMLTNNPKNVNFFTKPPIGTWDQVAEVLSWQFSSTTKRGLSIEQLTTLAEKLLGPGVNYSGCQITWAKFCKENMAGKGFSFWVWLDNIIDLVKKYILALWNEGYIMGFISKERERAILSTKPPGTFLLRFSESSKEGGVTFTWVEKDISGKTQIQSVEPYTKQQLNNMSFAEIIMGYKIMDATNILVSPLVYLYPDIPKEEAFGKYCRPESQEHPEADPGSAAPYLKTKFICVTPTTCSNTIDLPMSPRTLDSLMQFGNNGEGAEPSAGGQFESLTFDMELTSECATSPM
Chain of Nuclear factor erythroid 2-related factor 2 (Homo sapiens) (Q16236 whole entry, looked up): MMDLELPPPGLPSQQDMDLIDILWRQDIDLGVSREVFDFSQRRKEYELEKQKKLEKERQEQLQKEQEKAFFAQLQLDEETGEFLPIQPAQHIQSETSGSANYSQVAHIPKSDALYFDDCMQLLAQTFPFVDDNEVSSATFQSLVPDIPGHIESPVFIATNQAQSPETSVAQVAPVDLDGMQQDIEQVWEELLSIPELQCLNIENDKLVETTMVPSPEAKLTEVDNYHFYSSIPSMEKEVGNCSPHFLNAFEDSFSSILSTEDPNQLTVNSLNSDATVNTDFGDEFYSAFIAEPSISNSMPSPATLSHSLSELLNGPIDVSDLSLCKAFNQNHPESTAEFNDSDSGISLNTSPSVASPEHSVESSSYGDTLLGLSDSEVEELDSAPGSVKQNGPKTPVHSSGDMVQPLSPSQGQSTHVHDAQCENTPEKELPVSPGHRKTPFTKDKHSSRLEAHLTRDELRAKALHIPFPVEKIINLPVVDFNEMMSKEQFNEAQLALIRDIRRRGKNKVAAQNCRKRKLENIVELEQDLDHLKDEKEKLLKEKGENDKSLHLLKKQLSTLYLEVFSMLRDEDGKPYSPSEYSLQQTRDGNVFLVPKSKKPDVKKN

O=C(NC(=O)c1cc(F)c(F)cc1Cl)Nc1cc(F)ccc1N1CCC(C(=O)O)CC1
active: [4] 25 µM
not listed: [16]
inactive: all other assays above

CCC(=O)O[C@H]1CC[C@H]2[C@@H]3CCC4=CC(=O)CC[C@]4(C)[C@H]3CC[C@]12C
active: [3] 50 µM | [4] 13.3 µM | [11] 12.6 µM
not listed: [6] | [16]
inactive: all other assays above

CCNc1nc(NC(C)C)nc(SC)n1
active: [4] 12.4 µM
not listed: [6] | [16]
inactive: all other assays above

O=C(NC(=O)c1c(F)cccc1F)Nc1cc(Cl)c(OC(F)(F)C(F)F)c(Cl)c1
active: [10] 9.92 µM
not listed: [6] | [16]
inactive: all other assays above

CC(C)(O)C(=O)Nc1ccc([N+](=O)[O-])c(C(F)(F)F)c1
active: MYC, MYC (gene 4609) 0.0308 µM | [3] 0.0298 µM | [4] 25 µM | [5] 0.0226 µM | [8] 0.0268 µM | [11] 0.0191 µM | [13] 0.0264 µM
not listed: [6]
inactive: all other assays above

CCOCCOC(C)=O
not listed: [16]
inactive: all other assays above

C[C@]12CCC(=O)C=C1CC[C@@H]1[C@@H]2CC[C@]2(C)C(=O)CC[C@@H]12
active: [3] 8.39 µM | [4] 6.54 µM | [12] 15.2 µM | [13] 50 µM
not listed: [6] | [16]
inactive: all other assays above

CCC(C)(CC)c1cc(NC(=O)c2c(OC)cccc2OC)on1
active: MYC, MYC (gene 4609) 25.7 µM | [4] 14.2 µM | [9] 14.9 µM | [14] 50 µM
not listed: [6]
inactive: all other assays above
